The nature of assay [1]: qHTS assay to identify small molecule agonists of the hypoxia (HIF-1) signaling pathway - cell viability counter screen (AID 1224844; calls by dose curve; note: nearly all actives have a fitted effect of over 50% in size). An outline of the steps:
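Same wells as the HIF-1 reporter screen; ME-180 cells carrying HRE-bla, 17 hr treatment at 37C; CellTiter-Glo luminescence read after 30 min at room temperature.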
(In general: qHTS replaces the single test concentration by a dilution series.)

Assay [2] can be described thus: qHTS RealTime-Glo MT Cell Viability Assay in HepG2 cells - 24 hour (AID 1224867). Note: nearly all actives have a fitted effect of over 50% in size. A digest of the protocol: (§1)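 Viability was tracked continuously by NanoLuc luminescence from prosubstrate reduced by living HepG2 cells, at successive time points over 40 h of compound exposure. Cells with reagent were preincubated 5 h at 37 °C before compound addition.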
Assay [3] can be described thus: qHTS RealTime-Glo MT Cell Viability Assay in HEK293 cells - 32 hour (AID 1224868). Note: nearly all actives have a fitted effect of over 50% in size. Note: potency is the fitted concentration of half-maximal effect. A digest of the protocol: (§2)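 Viability tracked continuously by luminescence as live cells reduce a prosubstrate for NanoLuc; HEK293 cells preincubated 5 h, compound-treated at 37 C, and read at 0, 8, 16, 24, 32 and 40 h.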
The nature of assay [4]: A CellTox Green Cytotoxicity Assay to monitor cytotoxicity in HEK293 cells - 0 hour (AID 1224869). Note: nearly all actives have a fitted effect of over 50% in size. An outline of the steps: (§3)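 Homogeneous no-lysis format: HEK293 cell suspension mixed with CellTox Green reagent, seeded, incubated 5 h at 37 C/5% CO2, then dosed by pintool with compound in DMSO.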
The nature of assay [5]: qHTS RealTime-Glo MT Cell Viability Assay in HepG2 cells - 40 hour (AID 1224870). Note: nearly all actives have a fitted effect of over 50% in size. An outline of the steps: (§4)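 HepG2 cells mixed with RealTime-Glo MT reagents (NanoLuc plus cell-permeant prosubstrate) were seeded at 600 cells/well, incubated 5 h at 37 C/5% CO2, then pinned with compounds in DMSO; nonlytic luminescence tracked viability during 40 h treatment.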
The nature of assay [6]: qHTS RealTime-Glo MT Cell Viability Assay in HEK293 cells - 16 hour (AID 1224872). Note: nearly all actives have a fitted effect of over 50% in size. Note: potency is the fitted concentration of half-maximal effect. A digest of the protocol: as §2
Assay [7] can be described thus: qHTS RealTime-Glo MT Cell Viability Assay in HepG2 cells - 8 hour (AID 1224873). Note: nearly all actives have a fitted effect of over 55% in size. A digest of the protocol: as §4
Assay [8] in a line: qHTS RealTime-Glo MT Cell Viability Assay in HEK293 cells - 40 hour (AID 1224874). Note: nearly all actives have a fitted effect of over 50% in size. Note: potency is the fitted concentration of half-maximal effect. To be noted: RealTime-Glo luminescence; max response: stronger effect = lower value. A digest of the protocol: (§5)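 Measured as luminescence from the same continuously cultured HEK293 wells at successive time points (0, 8, 16, 24, 32, 40 h) after compound addition. Reagent present from seeding; dosing at 5 h; incubation 37 C.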

Assay [9] can be described thus: A CellTox Green Cytotoxicity Assay to monitor cytotoxicity in HepG2 cells - 16 hour (AID 1224876). Note: nearly all actives have a fitted effect of over 45% in size. A digest of the protocol:
(§6)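 Fluorescent DNA-binding dye, 600 HepG2 cells/well, 5 h preincubation then compound in DMSO; same plates read at 0–40 h, 37 C.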

The nature of assay [10]: qHTS RealTime-Glo MT Cell Viability Assay in HepG2 cells - 32 hour (AID 1224877). Note: nearly all actives have a fitted effect of over 55% in size. An outline of the steps:
as §1

Assay [11] is described as follows: A CellTox Green Cytotoxicity Assay to monitor cytotoxicity in HepG2 cells - 24 hour (AID 1224878). Note: nearly all actives have a fitted effect of over 45% in size. A digest of the protocol: as §6
The nature of assay [12]: A CellTox Green Cytotoxicity Assay to monitor cytotoxicity in HepG2 cells - 40 hour (AID 1224879). Note: nearly all actives have a fitted effect of over 40% in size. An outline of the steps: as §6
Assay [13] in a line: qHTS RealTime-Glo MT Cell Viability Assay in HEK293 cells - 0 hour (AID 1224880). Note: nearly all actives have a fitted effect of over 45% in size. Note: potency is the fitted concentration of half-maximal effect. A digest of the protocol: as §5
The nature of assay [14]: qHTS assay to identify small molecule agonists of H2AX (AID 1224845; active = well fitted activation curve with a large enough effect in the signal ratio in the repeat runs, not every such curve was filed as active; the % refers to the signal ratio). A digest of the protocol:
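Wild-type CHO-K1 cells plated overnight, then exposed 3 hr at 37C to compounds at 15 concentrations (0.76% DMSO). Lysed, then HTRF anti-pH2AX(S139)-cryptate/anti-H2AX-d2 detection after 24 hr at room temperature; emissions 665 and 620 nm.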

Assay [15] is described as follows: qHTS assay to identify small molecule agonists of the hypoxia (HIF-1) signaling pathway (AID 1224846; active = well fitted activation curve with a large enough effect in the signal ratio in the repeat runs, not every such curve was filed as active; the % refers to the signal ratio). A digest of the protocol: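 In ME-180 cells bearing an HRE-bla construct, 17 h treatment with DMSO-dissolved compounds at 37C was followed by CCF4-AM loading to quantify reporter induction.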
Assay [16] can be described thus: qHTS assay to identify small molecule agonists of H2AX - cell viability counter screen (AID 1224847; calls by dose curve; note: top concentration of the series differs between compounds; nearly all actives have a fitted effect of over 30% in size). A digest of the protocol:
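Wild-type CHO-K1 cells (10% FBS medium) were plated overnight at 37C, exposed to compounds at 15 concentrations for 3 hr at 37C (0.76% DMSO final), and viability was read as CellTiter-Glo luminescence after 30 min at room temperature.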

The nature of assay [17]: A CellTox Green Cytotoxicity Assay to monitor cytotoxicity in HEK293 cells - 40 hour (AID 1224871). Note: nearly all actives have a fitted effect of over 45% in size. A digest of the protocol:
as §3

A short description of assay [18]: qHTS assay to identify small molecule antagonists of the estrogen related receptor (ERR) signaling pathway from Tox21 library (AID 1224848). Note: nearly all actives have a fitted effect of over 50% in size. Note: potency is the fitted concentration of half-maximal effect. An outline of the steps: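 First, 2,000 ERR cells per well were plated and held 6 h at 37 C/5% CO2. Next, compounds in DMSO were pinned in and left 18 h at 37 C. Finally, ONE-Glo was added and luminescence read after 30 min at room temperature.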

Assay [19] can be described thus: qHTS assay to identify small molecule agonists of the estrogen related receptor (ERR) signaling pathway from Tox21 library (AID 1224849; calls by dose curve; note: nearly all actives have a fitted effect of over 15% in size). As to conditions: ERR reporter cell line, ONE-Glo luciferase, 18 h; at 92.4 µM (top of the series) unless noted. An outline of the steps:
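Reporter cells (ERR, NTP source) treated with Tox21 10K compounds 18 h, 37 C. Readout: ONE-Glo luminescence, 30 min RT.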

Assay [20] can be described thus: A CellTox Green Cytotoxicity Assay to monitor cytotoxicity in HEK293 cells - 24 hour (AID 1224875). Note: nearly all actives have a fitted effect of over 45% in size. A digest of the protocol:
as §3

Records with an inconclusive call do not appear. Calls of active or inactive are those of the source. Unless noted, calls come from the whole dose curve; as a rule, active = well fitted curve in the direction sought with a large enough effect in the repeat runs; inconclusive = weak or mixed curves; inactive = no such curve, though single readings can be large; an effect the other way counts as inactive or inconclusive.
% is set by controls: 0 for no effect and ±100 for the full control effect.

As to `CN(Cc1ccc(C(C)(C)C)cc1)Cc1cccc2ccccc12`, the Potency entry in [1], in assay [2], in assay [3], in assay [4], in assay [5] and in [6] was “inactive” in each case. For the same compound, the Potency entry in [7], in assay [9], in assay [10], in assay [11], in assay [12] and in assay [13] was “inactive” in each case. Further, the max response in assay [8] was -22.5% (inactive).

As to `CCCCC(=O)OCC(=O)[C@H]1[C@H](C)C[C@H]2[C@@H]3C[C@H](F)C4=CC(=O)C=C[C@]4(C)[C@@]3(F)[C@@H](O)C[C@@]21C`, the Potency result in [14], in assay [15], in assay [16], in assay [2], in [3] and in assay [4] was “inactive” in each case. In addition, the Potency result in assay [5], in assay [17], in [6], in assay [7], in assay [10] and in assay [11] was “inactive” throughout. In [12], the Potency entry was “inactive”. For the same compound, the max response in assay [8] was -15.1% (inactive). The Potency in assay [13] was 4.77 µM (active).

For the compound `O=S(c1cc(Cl)cc(Cl)c1O)c1cc(Cl)cc(Cl)c1O`, the Potency result in [18], in [2], in assay [3], in assay [4], in [5] and in [17] was “inactive” in each case. For the same compound, the Potency result in assay [7], in [20], in assay [9], in [10], in assay [11] and in assay [12] was “inactive” each time. For the same compound, in assay [13], the Potency entry was “inactive”. Also, the activity change, positive = activation in assay [19] was -6.01% [at 42.5 µM] (inactive). The max response in assay [8] was -7.88% (inactive).

With `CO[C@@H]1[C@H](OC(=O)/C=C/C=C/C=C/C=C/C(=O)O)CC[C@]2(CO2)[C@H]1[C@@]1(C)O[C@@H]1CC=C(C)C`, the Potency result in assay [14], in assay [16], in [18], in assay [5], in assay [7] and in assay [9] was “inactive” throughout. The Potency entry in [10], in assay [11], in assay [12] and in [13] was “inactive” in each case. The activity change, positive = activation in [19] is -16% (inactive). The max response in assay [8] is 18.9% (inactive).

As to `Cc1cc(N)c2cc(NC(=O)Nc3ccc4nc(C)cc(N)c4c3)ccc2n1`, the Potency result in assay [3], in assay [4], in assay [5], in assay [17], in [6] and in assay [7] was “inactive” each time. The Potency result in assay [9], in assay [10], in [11], in [12] and in assay [13] was “inactive” each time. Besides, the max response in [8] is -16.5% (inactive).

Take `Cc1cccc(C)c1OCC(=O)N[C@@H](Cc1ccccc1)[C@@H](O)C[C@H](Cc1ccccc1)NC(=O)[C@H](C(C)C)N1CCCNC1=O`: the Potency in [18] is 23.7 µM (active); in [3], 23.9 µM (active); in assay [6] it was 23.9 µM (active); in [8] it was 23.9 µM (active). Also, the activity change, positive = activation in assay [19] was -59.8% [at 42.5 µM] (inactive). Moreover, the Potency result in assay [2], in assay [4], in assay [5], in [10], in [11] and in [12] was “inactive” each time. Besides, the Potency result in [13] is “inactive”.

The record behind these values is PubChem BioAssay (Tox21).
